This is part of a sample that, as a whole, favours compounds with a hit. Of some 83,000 tested, about 20% had one in any assay.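 96-well plates, one dose, 48 hours. Percent growth reported; active if below 10.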 Activity calls are given as the source filed them.
How the values were obtained:
Experiment in all cases: NCI-60 one-dose screen, 48 h (100 = growth as untreated, 0 = no growth, -100 = all killed)
Conditions in all cases: 10 µM unless noted
NCI-H23 lung = system: NCI-H23 lung
NCI-H226 lung = system: NCI-H226 lung
NCI-H322M lung = system: NCI-H322M lung
HOP-62 NSCLC = system: HOP-62 NSCLC
NCI-H460 lung = system: NCI-H460 lung
NCI-H522 lung = system: NCI-H522 lung
A549/ATCC NSCLC = system: A549/ATCC NSCLC
786-0 renal = system: 786-0 renal
COLO 205 colon = system: COLO 205 colon
DU-145 prostate = system: DU-145 prostate
K-562 leukemia = system: K-562 leukemia
MALME-3M melanoma = system: MALME-3M melanoma
MDA-MB-231 breast = system: MDA-MB-231 breast
RXF 393 renal = system: RXF 393 renal
SF-268 CNS = system: SF-268 CNS
SF-295 CNS = system: SF-295 CNS
SF-539 CNS = system: SF-539 CNS
UACC-257 melanoma = system: UACC-257 melanoma
M14 melanoma = system: M14 melanoma
HCT-15 colon = system: HCT-15 colon

Measured: growth

CCCCSc1cc(C)nc(N)n1
inactive: NCI-H23 lung 95.9% | NCI-H226 lung 98.6% | NCI-H322M lung 97.1% | HOP-62 NSCLC 91.5% | NCI-H460 lung 103% | NCI-H522 lung 94.9% | A549/ATCC NSCLC 97.8% | 786-0 renal 95.6% | COLO 205 colon 112% | DU-145 prostate 105% | K-562 leukemia 94.8% | MALME-3M melanoma 96.4% | MDA-MB-231 breast 104% | RXF 393 renal 105% | SF-268 CNS 98.8% | SF-295 CNS 102% | SF-539 CNS 95.7% | UACC-257 melanoma 109% | M14 melanoma 99.2% | HCT-15 colon 91.1%

COc1cccc(-c2nnc(N)o2)c1
inactive: NCI-H23 lung 101% | NCI-H226 lung 103% | NCI-H322M lung 99.5% | HOP-62 NSCLC 102% | NCI-H460 lung 107% | NCI-H522 lung 96.8% | A549/ATCC NSCLC 102% | 786-0 renal 100% | COLO 205 colon 117% | DU-145 prostate 107% | K-562 leukemia 98.1% | MALME-3M melanoma 106% | MDA-MB-231 breast 124% | RXF 393 renal 94.6% | SF-268 CNS 111% | SF-295 CNS 113% | SF-539 CNS 111% | UACC-257 melanoma 92.7% | M14 melanoma 91.1% | HCT-15 colon 106%

Cc1scc2c1N(C(=O)CN1CCN(C)CC1)c1ccccc1NC2=O
inactive: NCI-H23 lung 93.9% | NCI-H226 lung 109% | NCI-H322M lung 105% | HOP-62 NSCLC 103% | NCI-H460 lung 124% | NCI-H522 lung 104% | A549/ATCC NSCLC 104% | 786-0 renal 98.8% | COLO 205 colon 108% | DU-145 prostate 118% | K-562 leukemia 108% | MALME-3M melanoma 108% | MDA-MB-231 breast 99.6% | RXF 393 renal 111% | SF-268 CNS 110% | SF-295 CNS 101% | SF-539 CNS 112% | UACC-257 melanoma 106% | M14 melanoma 111% | HCT-15 colon 107%

O=C(OC[C@H]1O[C@H](OC(=O)c2cc(O)c(O)c(OC(=O)c3cc(O)c(O)c(O)c3)c2)[C@H](OC(=O)c2cc(O)c(O)c(OC(=O)c3cc(O)c(O)c(O)c3)c2)[C@@H](OC(=O)c2cc(O)c(O)c(OC(=O)c3cc(O)c(O)c(O)c3)c2)[C@@H]1OC(=O)c1cc(O)c(O)c(OC(=O)c2cc(O)c(O)c(O)c2)c1)c1cc(O)c(O)c(OC(=O)c2cc(O)c(O)c(O)c2)c1
active: NCI-H226 lung 7.2% | NCI-H522 lung -11% | RXF 393 renal -12.7% | SF-295 CNS 9.95%
inactive: NCI-H23 lung 19% | NCI-H322M lung 19.3% | HOP-62 NSCLC 46.2% | NCI-H460 lung 11.6% | A549/ATCC NSCLC 34% | 786-0 renal 18.5% | COLO 205 colon 55.1% | DU-145 prostate 30.3% | K-562 leukemia 31.5% | MALME-3M melanoma 49% | MDA-MB-231 breast 23.5% | SF-268 CNS 27.2% | SF-539 CNS 29.3% | UACC-257 melanoma 60.2% | M14 melanoma 17.6% | HCT-15 colon 28.6%

COc1ccc(C2=NN(C(=O)c3cc(OC)c(OC)c(OC)c3)C(c3ccc(C#N)cc3)C2)cc1OC (stereo not given)
inactive: NCI-H23 lung 43.2% | NCI-H226 lung 52.4% | NCI-H322M lung 36.9% | HOP-62 NSCLC 36.1% | A549/ATCC NSCLC 22% | 786-0 renal 25.1% | K-562 leukemia 20.6% | MALME-3M melanoma 39.5% | MDA-MB-231 breast 18.2% | SF-268 CNS 49.3% | UACC-257 melanoma 69.2% | HCT-15 colon 26.7%
active: NCI-H460 lung 9.81% | NCI-H522 lung -16% | COLO 205 colon -9.28% | DU-145 prostate 5.75% | RXF 393 renal -17.2% | SF-295 CNS -3.96% | SF-539 CNS -13.3% | M14 melanoma -6.86%

COc1ccc(-c2c(-c3cc(OC)c(OC)c(OC)c3)noc2N)cc1
inactive: NCI-H23 lung 31.1% | NCI-H226 lung 16% | NCI-H322M lung 43.2% | HOP-62 NSCLC 41.4% | A549/ATCC NSCLC 22.3% | 786-0 renal 20% | K-562 leukemia 11.8% | MALME-3M melanoma 67.5% | MDA-MB-231 breast 17.1% | RXF 393 renal 26.5% | SF-268 CNS 23.8% | SF-539 CNS 19.3% | UACC-257 melanoma 77.5% | M14 melanoma 15.2% | HCT-15 colon 28%
active: NCI-H460 lung 7.26% | NCI-H522 lung -28.9% | COLO 205 colon -72% | DU-145 prostate -3.15% | SF-295 CNS 8.4%

— PubChem BioAssay (NCI)
